aSyn 5UTR act: Activators via SNCA 5'UTR binding, MLPCN; alpha-synuclein 5'UTR reporter, activators screen; activity score, % (tested at 7.5 µM), hits read low; 7.1% of 300,000 active; AID 1814, 2009; in the data active means activity score below about -60%
An asterisk follows results filed as active; ! = not confirmed by another sample. A selection follows.

SMILES	aSyn 5UTR act
CC(=O)c1ccc(OCc2ncc(C(F)(F)F)cc2Cl)cc1	-81*
Cc1cc(/C([O-])=C(/C(=S)Nc2ccc(F)cc2)[n+]2ccccc2)c(C)n1-c1ccc(F)cc1	-121*
COc1ccccc1NC(=O)C(=O)N/N=C/c1ccc([N+](=O)[O-])s1	-138*
CCOc1ccc(CCNC(=O)COC(=O)c2cccc(N(C)C)c2)cc1OCC	-90*
CCNc1ccc(Br)cc(C(=O)/C=C/c2ccccc2Cl)c1=O	-68*
CCN(CC)c1ccc(/C=N/NC(=O)c2ccc3nc[nH]c3c2)c(O)c1	93
O=C(NCC1CCCO1)C(=O)N/N=C/c1ccc(OCc2ccccc2Cl)cc1 (stereo unspecified)	-106*
Oc1ccc(-c2[nH]ncc2-c2ccc(Cl)cc2)c(O)c1	-62*
COc1ccc(C(=O)Nc2cc(C)c(NC(=O)c3ccccn3)cn2)cc1	-78*
CC(C)(C)c1cc(NC(=O)c2cccs2)no1	-77*
O=C(Nc1ccc(Cl)cc1)C(Cl)C(=O)c1ccccc1 (stereo unspecified)	-79*
Cc1cccc2cc(C#N)c(SCc3nnc(-c4ccccc4[N+](=O)[O-])o3)nc12	-87*
COc1ccccc1-c1cc(C(=O)N2CCOCC2)no1	-125*
CN(Cc1cccs1)C(=O)CCCc1c[nH]c2ccccc12	-133*
COc1cc(C(=O)N/N=C/c2ccc3c(c2)c2ccccc2n3C)ccc1O	-117*
Cc1nn(-c2nc3ccccc3[nH]2)c(=O)c2ccccc12	115
COc1ccc(NC(=O)COc2ccc(/C=N/n3c(C)nnc3C)cc2OC)cc1	-91*
O=C1Nc2ccc3sc4ccccc4c3c2C1=O	-69*
CCOc1ccc(Oc2ccc(C(F)(F)F)cc2N)cc1	-87*
CC(C)c1ccc(NC(=S)Nc2ccc3cn[nH]c3c2)cc1	-94*
CC1CCN(c2c(NCc3ccc(C(=O)N4CCc5ccccc54)cc3)c(=O)c2=O)CC1	88
CN(C)c1ccc(-c2sc(Nc3ccccc3)n[n+]2-c2ccc(F)cc2)cc1	-203*
Oc1cccc2c(NC(=S)Nc3ccc(OC(F)F)cc3)cccc12	-138*
CO/N=C/C(=N\Nc1ccc(OC)cc1)C(=O)c1ccc(OC)cc1	-71*
CC1=Nc2cc(C(=O)NCCCOC(C)C)ccc2Sc2ccc(C)cc21	77
SMILES	aSyn 5UTR act
Cn1c(NC(=O)/C=C/c2ccco2)cc(=O)n(C)c1=O	-62*
O=C(CCN1C(=O)/C(=C/C=C/c2ccccc2)SC1=S)Nc1nc2ccccc2s1	-62*
O=C(/C=C/c1ccc(F)cc1)NC(=S)Nc1ccccc1O	-210*
CC(C)SCCCCOc1ccc2ccccc2c1	-112*
O=C(Nc1ccccc1)Nc1ccccc1Br	-94*
O=C(OCc1nc2ccccc2s1)c1cnccn1	-134*
COc1ccc(Nc2nc(-c3cccnc3)cs2)c(OC)c1	-175*
O=C(CCl)Nc1ccc(N2CCCCCC2)cc1	-72*
C/C(=N\Nc1ccc(C(=O)O)cc1)c1ccc(S(=O)(=O)NCc2ccco2)cc1	-75*
Cc1ccc(Nc2cc(C)c3c(O)cccc3n2)cc1C	-118*
COc1ccc(-c2nnc(N(C)C(=O)C3CCOC3)s2)cc1 (stereo unspecified)	-66*
Clc1ccc(SCc2cc(-c3ccccc3)on2)cc1	-75*
COc1ccccc1-c1nn2c(-c3ccco3)nnc2s1	-196*
COc1ccc(-c2nc3ncccn3c2Br)cc1	-148*
CCC(=O)Oc1ccc(C(=O)Nc2ccc3c(c2)OCO3)cc1	-72*
COc1ccc(Br)cc1/C=C/C(=O)Nc1ccc2ccccc2c1	-91*
O=C(CSc1n[nH]c(-c2ccccc2)n1)c1ccccc1	-84*
COc1ccc(-c2nc(-c3cccc(C)c3)nc(N3CCN(C)CC3)c2C#N)cc1	59
Cc1c(-c2nc(-c3cccnc3)no2)cccc1[N+](=O)[O-]	-81*
CC(=O)Nc1ccc(-c2csc(N/N=C(/C)c3ccccc3)n2)cc1	-102*
COc1ccc2nc(NC(=O)CSc3nnc(C)s3)sc2c1	-78*
O=C(CO/N=C/c1ccccc1O)N1CCc2ccccc21	-67*
Cc1cccc(-n2ncc3c(N(C)C4CCCCC4)ncnc32)c1	66
O=C(O)c1ccc(/C=N\Nc2ccccn2)cc1	-79*
N#C/C(=C\c1ccc(OCc2ccccc2)cc1)C(=O)Nc1ccc(C(=O)O)cc1	-96*
SMILES	aSyn 5UTR act
O=[N+]([O-])c1cccc(/C=C/c2ccncc2)c1	-65*
COc1ccc(OCCC(=O)N2CCCCC2)cc1	-63*
Cc1csc(NC(=O)c2cccs2)n1	-112*
O=c1c2ccccc2ncn1-c1ccc(Cl)cc1	-103*!
CCOc1cccc(/C=C2\NC(=S)N(c3ccccc3)C2=O)c1O	-148*
COc1ccc(OCc2cc(C(=O)N3CCCN(C(C)=O)CC3)no2)c(Cl)c1	-75*
Nc1nc(-c2ccc(-c3ccccc3)cc2)cs1	-186*
COc1ccc(/C=C2\SC(=O)N(CCC(=O)Nc3ccccc3)C2=O)cc1OC	82
Cc1ccccc1NC(=O)OCc1ccccc1	-84*
N#Cc1c(NC(=O)c2cccnc2)sc2c1CCC2	-150*
CC(=O)Nc1ccc2nc(NC(=O)c3ccc([N+](=O)[O-])o3)sc2c1	-100*
COc1ccc(NC(=O)CSc2ccccc2)cn1	-86*
Cc1ccc(C(=O)NCCc2csc(C)n2)cc1	-81*
Cn1c(/C(C#N)=C(\O)c2ccc([N+](=O)[O-])s2)nc2ccccc21	-115*
COc1ccc(Cn2c(/C=C/c3ccccc3)nc3ccccc32)cc1	-202*
Nc1ccc(C(=O)Nc2ccc(NC(=O)c3ccco3)c(O)c2)cc1	-82*
COC(=O)c1sccc1N/N=C/c1cccc(Oc2ccccc2)c1	-64*
CCCc1ccc2oc(C(=O)N3CCC[C@H]3CO)c(C)c2c1	-200*
Cc1ccc(O)c(NC(=O)c2noc3c2CCCCC3)c1	-184*
COc1cccc(C2c3c(oc4ccccc4c3=O)C(=O)N2Cc2ccco2)c1 (stereo unspecified)	-99*
CC(C)CN(C)C(=O)CCc1nnc(Cc2cccc(C(F)(F)F)c2)o1	-143*
